Hit rate of the full screen: of about 52,000 compounds, about 4,300 (8.3%) were called active. Only a selection was taken, and actives are over-represented in it overall. A number with no mark means an inactive call. No stated cut-off is given here; in the data, active means survival mostly below about 52% (no sharp cut-off); inactive means mostly above about 56%.
Tested on: DeltatarO mutant
Assay: S. aureus survival, RN4220 and DeltatarO strains – OD600, teichoic acid synthesis inhibitors, primary screen (AID 463173)
Conditions: S. aureus RN4220 wild type/DeltatarO growth, OD600, 18 h, hits give low values, screened at 18.75 µg/mL (by protocol)

For `Cc1nn(CC(=O)Nc2ccccc2F)c(=O)c2c(C)n(-c3ccc(Cl)cc3)nc12`, which survival is on record?
The survival was 102%.

`Cc1ccccc1CN1CCc2nc(N3CCN(c4ncccn4)CC3)ncc2C1` was tested. Which survival did it give?
The survival was 88%.

With `Cc1cccc(Cc2c(C)nc3nc(SCc4ccccc4F)nn3c2C)c1` as the compound, how does the survival read?
The survival was 84%.

With `Cc1oc(-c2ccccc2Cl)nc1CS(=O)CC(=O)N1CCN(c2cccc(C(F)(F)F)c2)CC1` (stereo not given) as the compound, how does the survival read?
Its survival is 131%.

For `Cc1ccc(C(=O)c2oc3ccccc3c2NC(=O)C(C)Oc2ccccc2Cl)cc1` (stereo not given), which survival is on record?
The survival was 40% (active).

`O=S(=O)(NC1CCCC1)c1ccc(Br)cc1` was tested. Which survival did it give?
Its survival is 93%.

`CCOC(=O)CSc1ncnc2c1c(-c1ccccc1)cn2-c1ccc(OC)cc1` was tested. Which survival did it give?
Its survival is 60%.

For `O=C(Nc1ccc(N2CCC(N3CCCCC3)CC2)c(C(=O)O)c1)c1ccc(Br)cc1`, which survival is on record?
The survival was 101%.

Which survival does the source give for `CCOc1ccc(-c2nonc2NC(=O)c2oc3ccc(C)cc3c2C)cc1OCC` here?
Its survival is 43%.

With `COc1cccc(CNc2nc3c(-c4ccccc4)nnn3c3ccccc23)c1` as the compound, how does the survival read?
Its survival is 84%.

With `CCCCOC(=O)c1ccc(NS(=O)(=O)c2c(C)nc3scc(C)n3c2=O)cc1` as the compound, how does the survival read?
Its survival is 43% (active).

`COc1ccc2cc(CNc3ccccc3)c(=O)n(CC(=O)Nc3ccc(C(C)=O)cc3)c2c1` was tested. Which survival did it give?
Its survival is 68%.

For `COc1ccc(CCNC(=O)CCCn2c(=O)c3cccn3c3ccccc32)cc1OC`, which survival is on record?
Its survival is 61%.

`O=C(CSc1nnc(Cc2ccccc2)n1Cc1ccccc1)NCc1ccco1` was tested. Which survival did it give?
The survival was 63%.

With `Cc1ccc(S(=O)(=O)N2CCc3cc(C(=O)NCCc4ccccc4)ccc32)cc1` as the compound, how does the survival read?
Its survival is 104%.

How did the survival turn out when `O=C(NCc1cccc(F)c1)C1CCN(c2nn3cc(-c4ccc(F)cc4)nc3s2)CC1` was run?
The survival was 87%.

With `CC1(C(=O)NC2CCCCC2)Cc2ccccc2C(=O)N1Cc1ccc(Cl)cc1` (stereo not given) as the compound, how does the survival read?
Its survival is 92%.

How did the survival turn out when `Cc1ccc(NC(=O)Cn2c(CCC(=O)O)ccc2-c2cccs2)cc1Cl` was run?
Its survival is 59%.

Which survival does the source give for `CCc1c(C)sc2c1CCN(C(=O)Nc1cc(OC)c(OC)c(OC)c1)C2c1ccccc1` (stereo not given) here?
The survival was 25% (active).

With `O=C(Nc1cccc(Cl)c1)c1cc(S(=O)(=O)N2CCCc3ccccc32)ccc1F` as the compound, how does the survival read?
Its survival is 108%.

`CCn1cc(C(=O)NCCc2ccc(Cl)cc2)c(=O)c2cc(S(=O)(=O)N3CCC(C)CC3)ccc21` was tested. Which survival did it give?
The survival was 105%.

With `Cc1ccc(NC(=O)C2CCCN(c3ncnc4onc(-c5ccc(F)cc5)c34)C2)c(Cl)c1` (stereo not given) as the compound, how does the survival read?
Its survival is 71%.

How did the survival turn out when `O=C(NCCc1ccccc1)c1ccc2c(c1)N(Cc1ccc(Cl)cc1)C(=O)c1ccccc1S2(=O)=O` was run?
Its survival is 89%.

For `Cc1ccc(NC(=O)CCC(=O)N2Cc3ccccc3Oc3ncccc32)cc1`, which survival is on record?
The survival was 49%.

How did the survival turn out when `Cc1ccc(-c2nc(CS(=O)CC(=O)N3CCN(c4ccc(Cl)cc4)CC3)c(C)o2)cc1` (stereo not given) was run?
Its survival is 80%.

Which survival does the source give for `CCCCC(=O)Nc1cc(-c2cn3cccnc3n2)ccc1C` here?
The survival was 102%.

How did the survival turn out when `Cc1ccc2onc(CC(=O)N3CCN(c4ccccc4F)CC3)c2c1` was run?
Its survival is 71%.

Which survival does the source give for `COc1ccc(-c2noc(-c3ccc(NC4CCCCC4)c([N+](=O)[O-])c3)n2)cc1OC` here?
Its survival is 68%.

For `CCOC(=O)c1ccc(N2C(=O)c3[nH]nc(-c4ccc(C)cc4)c3C2c2ccc(O)c(OCC)c2)cc1` (stereo not given), which survival is on record?
The survival was 87%.

`CCc1nn(Cc2cccc(F)c2)c(=O)c2cc3cc(C)ccc3n12` was tested. Which survival did it give?
The survival was 40% (active).

With `COc1ccc(Br)cc1C(=O)Nc1ccc2oc(-c3cccnc3)nc2c1` as the compound, how does the survival read?
Its survival is 117%.

`CC(C)c1ccc(NS(=O)(=O)c2ccc3[nH]cc(C(=O)N4CCCC4)c(=O)c3c2)cc1` was tested. Which survival did it give?
Its survival is 76%.

For `CC(C)c1ccc(NC(=O)CSC2=Nc3ccccc3C3=NC(CCC(=O)NC4CCCCC4)C(=O)N23)cc1` (stereo not given), which survival is on record?
The survival was 88%.

`CS(=O)(=O)N(Cc1ccccc1)c1ccc(C(=O)Nc2cccc(Cl)c2)cc1` was tested. Which survival did it give?
Its survival is 36% (active).

With `COc1ccc(-c2noc(-c3cccc(OC)c3OC)n2)cc1` as the compound, how does the survival read?
The survival was 8% (active).

With `CCOC(=O)c1c(NC(=O)COc2ccccc2F)sc2c1CCCC2` as the compound, how does the survival read?
Its survival is 67%.

For `Cc1ccc(-c2nc3c(c(SCC(=O)N(C)c4ccccc4)n2)Cc2c(CO)cnc(C)c2O3)cc1`, which survival is on record?
Its survival is 64%.

With `Cc1ccc(NC2(c3ccccc3)C(=O)c3ccccc3C2=O)cc1F` as the compound, how does the survival read?
The survival was 58% (active).

How did the survival turn out when `CCOc1cccc(NC(=O)c2ccc(F)c(S(=O)(=O)N(CC)c3cccc(C)c3)c2)c1` was run?
The survival was 86%.

For `COc1cc2c(cc1NC(=O)COc1cc(C)cc(C)c1)oc1ccccc12`, which survival is on record?
Its survival is 59%.

How did the survival turn out when `COc1cc(OC)cc(C(=O)N2CCN(C(=O)COc3ccccc3)CC2)c1` was run?
Its survival is 54% (active).

How did the survival turn out when `CCCCc1ccc(NC(=O)c2ccc3c(c2)CCN3S(=O)(=O)c2ccccc2)cc1` was run?
The survival was 53%.

`Cc1nc(-c2ccc(F)cc2)sc1CCNC(=O)c1ccc(OC(C)C)cc1` was tested. Which survival did it give?
The survival was 67%.

`O=C(C1CCN(c2nc3ccccc3[nH]2)CC1)N1CCN(c2ccccc2)CC1` was tested. Which survival did it give?
The survival was 89%.

`Cc1nc2ccc(S(=O)(=O)CCC(=O)Nc3ccc(Cl)cc3)cc2s1` was tested. Which survival did it give?
The survival was 44%.

`Cn1c(SCC(N)=O)nnc1-c1ccc(S(=O)(=O)N2CCCC2)cc1` was tested. Which survival did it give?
The survival was 79%.

How did the survival turn out when `CCOCCOC(=O)c1ccc(NC(=O)/C=C/c2ccc(OC)c(OC)c2)cc1` was run?
Its survival is 137%.

With `CCOC(=O)c1cc(S(=O)(=O)N2CCN(c3ccccc3OC)CC2)[nH]n1` as the compound, how does the survival read?
The survival was 122%.

`Cc1ccccc1Cn1nnc2c(=O)[nH]c(C3CCN(C(=O)c4ccccc4Cl)CC3)nc21` was tested. Which survival did it give?
The survival was 17% (active).

With `COc1ccc(CCNC(=O)CCc2c(C)nc3cc(-c4ccc(Cl)cc4)nn3c2C)c(OC)c1` as the compound, how does the survival read?
The survival was 108%.

Which survival does the source give for `Cc1cccc(CSc2nc(-c3cccs3)ccc2C#N)c1` here?
Its survival is 18% (active).

`CCCc1ccc(OCC(=O)Nc2sc3c(c2C(=O)OCC)CCC(C(C)(C)C)C3)cc1` (stereo not given) was tested. Which survival did it give?
Its survival is 125%.

For `CC1CCCN(Cc2c(O)ccc3c(=O)c(-c4ccccc4Cl)c(C(F)(F)F)oc23)C1` (stereo not given), which survival is on record?
Its survival is 43% (active).

For `Cn1c(=O)oc2cc(S(=O)(=O)N3CCCC(C(=O)N4CCN(c5ccc(F)cc5)CC4)C3)ccc21` (stereo not given), which survival is on record?
The survival was 92%.

For `Cc1ccc(NC(=O)C(=O)NCC(c2cccnc2)N2CCN(c3ccccc3F)CC2)cc1Cl` (stereo not given), which survival is on record?
Its survival is 73%.

— PubChem BioAssay AID463173 (ICCB-Longwood Screening Facility, Harvard Medical School, 2010)
